Viability data for 40 compounds are collected here from PubChem BioAssay.

Structures are written as SMILES. Records with an inconclusive call do not appear. A number with no mark means an inactive call.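 Rule for the calls, unless noted: active = cell viability at or below a set limit in both duplicate runs, the limit being the all-compound median minus 4 SD (cut at about 23% in these data, passing the limit was not always enough); inconclusive = no clear call, values can overlap the other calls; inactive = the rest.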

The first experiment can be described thus: viability of HCT116 without oncogenic beta-catenin – human colon tumor cells, pilot screen (AID 823).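 Note: 0% = wells killed by 20 µM Hyamine and 100% = untreated DMSO cell wells.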 The note with it: HCT116 beta-catenin knockout viability, CellTiter-Glo, 60 h; at 10 µM; hits give low values.
By viability is commonly meant a read-out of living cells in per cent, often relative to untreated cells. For the compound `CCOC1CCCCC1NS(=O)(=O)c1ccc(Cl)cc1` (stereo not given), the viability was 99.3%.
As for `COc1cccc(CNC(=O)c2ccc(NC(=O)C3CCCO3)cc2)c1` (stereo not given), the viability was 95.1%.
The same measure, in the same setting: next, `Cc1cc2cc(CNC(=O)c3ccc(Br)o3)ccc2[nH]1`: 86.5%; `COc1ccc(C2C(C(=O)c3cccs3)=C(O)C(=O)N2c2nnc(C)s2)cc1OC` (stereo not given): 102%; `O=C(NCCN1C(=O)C2C3C=CC(C3)C2C1=O)Nc1ccc(Br)cc1` (stereo not given): 103%.
Still for that read-out and setting: next, `CC1CCN(c2nc3ccccc3nc2C(C#N)S(=O)(=O)c2ccccc2)CC1` (stereo not given): 91.4%; `O=C(COc1ccccc1)Nc1nnc(-c2ccc(Cl)s2)o1`: 109%; `O=C(Cn1cc2c(n1)CCCC2)NC1CCCCCC1`: 99.2%.
On the same count and under the same terms, the result for `O=C(CCn1c(=O)sc2ccccc21)NCc1ccccc1` reads 107%; that for `COc1ccc(CNc2ccc3cn[nH]c3c2)c(OC)c1OC`, 74.7%; that for `Cc1ccc(NC(=O)C2CCCN2S(=O)(=O)c2ccc3c(c2)CCC(=O)N3)cc1Cl` (stereo not given), 81.8%.
`COc1ccc(OC)c(NC(=O)c2c(NC(=O)CNCc3ccco3)sc3c2CCC3)c1`: the viability is 95.8%.
The same measure, in the same setting: the result for `C=C(C)CSc1nc2c(cc1C#N)CCC2` reads 99.4%; that for `CCOC(=O)c1[nH]c2cc(OC)c(OC)cc2c1NC(=O)c1ccc2c(c1)OCO2`, 102%; that for `COC(=O)c1ccccc1Nc1cc(C)nc2nc(C)nn12`, 105%.
The same measure, in the same setting: next, `COC(=O)c1ccccc1NC(=O)CSc1nccn1C`: 93.1%; `O=CN1CCN(C(C(=O)NC2CCCC2)c2ccc(Cl)cc2)CC1` (stereo not given): 86.2%.
The same measure, in the same setting: the result for `O=C(NCCC1=CCCCC1)c1ccc2c(=O)n3c(nc2c1)CCCCC3` reads 89.6%; that for `Cc1ccc(CNC(=O)CCS(=O)(=O)c2cccc3nsnc23)cc1`, 103%; that for `COc1cc(NC(=O)CN2CC(c3ccccc3)CC2=O)cc(OC)c1` (stereo not given), 100%.
On to `Cc1cccc(OCCn2c(=O)n(C)c3ccccc32)c1`, for which the viability is 85.3%.
Consider `C1=C(N2CCOCC2)/C(=C/c2nc3ccccc3[nH]2)CC1`, for which the viability was 78.9%.
Still for that read-out and setting: next, `Nc1nonc1-n1nncc1-c1ccccc1`: 92.4%.
Still for that read-out and setting: next, `O=C1CC(c2ccco2)Sc2nc3ccccc3n21` (stereo not given): 67.2%; `CCC1CCCCN1Cc1nc2c(c(=O)n(C)c(=O)n2C)n1Cc1ccccc1` (stereo not given): 75.3%; `CCOCCCNC(=O)C(c1ccc(Cl)cc1)N1CCN(C(=O)c2ccco2)CC1` (stereo not given): 101%.
On the same count and under the same terms, next, `O=C(C1CC1)N1CCc2cc(Br)cc(S(=O)(=O)NCCCN3CCCC3)c21`: 87.6%; `COc1ccc(CCN=C2SCC(=O)N2C)cc1OC`: 102%; `CCOc1ccccc1NC(=O)C1CCC(CNc2c(N3CCOCC3)c(=O)c2=O)CC1` (stereo not given): 108%.
`Cc1ccc(-n2c(SCC(=O)NCC3CCCO3)nc3c(c2=O)SCC3)cc1` (stereo not given): the viability is 100%.
Same read-out and setting: the result for `O=C(CCS(=O)(=O)c1cccc2nonc12)NCCc1ccccc1` reads 103%.
On the same count and under the same terms, next, `O=c1c2cc(-c3ccccc3)sc2ncn1/N=C/c1ccco1`: 96.6%; `Cc1nnc(NC(=O)CSC2CCCCC2)s1`: 105%; `COc1cccc(N2CCN(C3CC(=O)N(c4ccc(Cl)cc4)C3=O)CC2)c1` (stereo not given): 96.2%.
The same measure, in the same setting: the result for `Cc1cc(Nc2cccc(F)c2)n2nc(C)nc2n1` reads 101%; that for `CCCCNc1nc2c(c(=O)n(C)c(=O)n2C)n1CCC`, 97.1%; that for `Cc1ccc2c(c1)N(CCCC(=O)NCc1ccc3c(c1)OCO3)C(=O)CO2`, 95.4%.
Regarding `Cc1c(C(=O)N2CCC(C(N)=O)CC2)sc(N)c1C#N`, the viability is 94.7%.
On to `Cc1cc(NC(=O)c2cc(CC(C)C)on2)no1`, for which the viability was 106%.
On the same count and under the same terms, the result for `COC(=O)c1nc2n(n1)C(c1cccc(Cl)c1)C1=C(CCCC1=O)N2` (stereo not given) reads 98.1%.

A short description of a further experiment: viability of PTEN-null HCT116 cells – cell-based, HCT116 clonal line, CellTiter-Glo, pilot screen (AID 824;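 active = viability at or below 27.92% in each of two runs, the all-compound median minus 4 SD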;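 note: 0% = 20 µM Hyamine control and 100% = vehicle cell control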). The note with it: HCT116 PTEN-deleted viability, 60 h, at 10 µM, hits give low values. Background: In ATP-based viability assays light output follows the ATP content of the culture.
In the case of `CCOC1CCCCC1NS(=O)(=O)c1ccc(Cl)cc1` (stereo not given), the viability was 91.7%.
As to `COc1cccc(CNC(=O)c2ccc(NC(=O)C3CCCO3)cc2)c1` (stereo not given), the viability is 97.2%.
The same measure, in the same setting: the result for `Cc1cc2cc(CNC(=O)c3ccc(Br)o3)ccc2[nH]1` reads 85.1%; that for `COc1ccc(C2C(C(=O)c3cccs3)=C(O)C(=O)N2c2nnc(C)s2)cc1OC` (stereo not given), 101%.
Still for that read-out and setting: the result for `O=C(NCCN1C(=O)C2C3C=CC(C3)C2C1=O)Nc1ccc(Br)cc1` (stereo not given) reads 88.3%.
On to `CC1CCN(c2nc3ccccc3nc2C(C#N)S(=O)(=O)c2ccccc2)CC1` (stereo not given), for which the viability was 95.1%.
Turning to `O=C(COc1ccccc1)Nc1nnc(-c2ccc(Cl)s2)o1`, the viability is 100%.
Still for that read-out and setting: next, `O=C(Cn1cc2c(n1)CCCC2)NC1CCCCCC1`: 93.6%; `O=C(CCn1c(=O)sc2ccccc21)NCc1ccccc1`: 105%.
Same read-out and setting: next, `COc1ccc(CNc2ccc3cn[nH]c3c2)c(OC)c1OC`: 79.7%; `Cc1ccc(NC(=O)C2CCCN2S(=O)(=O)c2ccc3c(c2)CCC(=O)N3)cc1Cl` (stereo not given): 85.8%; `COc1ccc(OC)c(NC(=O)c2c(NC(=O)CNCc3ccco3)sc3c2CCC3)c1`: 88.2%.
As for `C=C(C)CSc1nc2c(cc1C#N)CCC2`, the viability was 99.1%.
Turning to `CCOC(=O)c1[nH]c2cc(OC)c(OC)cc2c1NC(=O)c1ccc2c(c1)OCO2`, the viability was 101%.
Still for that read-out and setting: the result for `COC(=O)c1ccccc1Nc1cc(C)nc2nc(C)nn12` reads 115%; that for `COC(=O)c1ccccc1NC(=O)CSc1nccn1C`, 92.2%.
The same measure, in the same setting: the result for `O=CN1CCN(C(C(=O)NC2CCCC2)c2ccc(Cl)cc2)CC1` (stereo not given) reads 88.5%; that for `O=C(NCCC1=CCCCC1)c1ccc2c(=O)n3c(nc2c1)CCCCC3`, 97.8%; that for `Cc1ccc(CNC(=O)CCS(=O)(=O)c2cccc3nsnc23)cc1`, 104%.
The same measure, in the same setting: next, `COc1cc(NC(=O)CN2CC(c3ccccc3)CC2=O)cc(OC)c1` (stereo not given): 99.4%.
With `Cc1cccc(OCCn2c(=O)n(C)c3ccccc32)c1`, the viability is 83%.
On to `C1=C(N2CCOCC2)/C(=C/c2nc3ccccc3[nH]2)CC1`, for which the viability was 82.1%.
Consider `Nc1nonc1-n1nncc1-c1ccccc1`, for which the viability is 96.7%.
On the same count and under the same terms, the result for `O=C1CC(c2ccco2)Sc2nc3ccccc3n21` (stereo not given) reads 80.3%.
Still for that read-out and setting: the result for `CCC1CCCCN1Cc1nc2c(c(=O)n(C)c(=O)n2C)n1Cc1ccccc1` (stereo not given) reads 74.4%.
Same read-out and setting: next, `CCOCCCNC(=O)C(c1ccc(Cl)cc1)N1CCN(C(=O)c2ccco2)CC1` (stereo not given): 96.2%.
As for `O=C(C1CC1)N1CCc2cc(Br)cc(S(=O)(=O)NCCCN3CCCC3)c21`, the viability was 86.3%.
Same read-out and setting: the result for `COc1ccc(CCN=C2SCC(=O)N2C)cc1OC` reads 97%.
As for `CCOc1ccccc1NC(=O)C1CCC(CNc2c(N3CCOCC3)c(=O)c2=O)CC1` (stereo not given), the viability is 92.7%.
The same measure, in the same setting: the result for `Cc1ccc(-n2c(SCC(=O)NCC3CCCO3)nc3c(c2=O)SCC3)cc1` (stereo not given) reads 96.7%; that for `O=C(CCS(=O)(=O)c1cccc2nonc12)NCCc1ccccc1`, 99.1%; that for `O=c1c2cc(-c3ccccc3)sc2ncn1/N=C/c1ccco1`, 82%.
Regarding `Cc1nnc(NC(=O)CSC2CCCCC2)s1`, the viability was 97.9%.
The same measure, in the same setting: the result for `COc1cccc(N2CCN(C3CC(=O)N(c4ccc(Cl)cc4)C3=O)CC2)c1` (stereo not given) reads 91.6%; that for `Cc1cc(Nc2cccc(F)c2)n2nc(C)nc2n1`, 94.4%.
The same measure, in the same setting: next, `CCCCNc1nc2c(c(=O)n(C)c(=O)n2C)n1CCC`: 96%; `Cc1ccc2c(c1)N(CCCC(=O)NCc1ccc3c(c1)OCO3)C(=O)CO2`: 83.9%.
Still for that read-out and setting: the result for `Cc1c(C(=O)N2CCC(C(N)=O)CC2)sc(N)c1C#N` reads 99.1%; that for `Cc1cc(NC(=O)c2cc(CC(C)C)on2)no1`, 94.5%.
With `COC(=O)c1nc2n(n1)C(c1cccc(Cl)c1)C1=C(CCCC1=O)N2` (stereo not given), the viability was 95.3%.
